BAZ2B inh = qHTS Assay for Inhibitors of BAZ2B. Bromodomain adjacent to zinc finger domain protein 2B (Homo sapiens), Q9UIF8. AlphaScreen BAZ2B-H3K14Ac peptide displacement. Potency, µM (series often up to 114 µM), actives largely listed as inhibitors. actives 4.4% (n = 360,000). AID 504333, 2011; also: nearly all actives have a fitted effect of over 60% in size
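Compounds, titrated to a top concentration of 110 uM, were incubated 30 min at room temperature with preformed BAZ2B/acetyl-K14 H3 peptide complex (50 nM each). Proximity signal was measured by AlphaScreen after 20 min with beads.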
HP1b chromo inh = HTS for Inhibitors of HP1-beta Chromodomain Interactions with Methylated Histone Tails; Chromobox protein homolog 1 (Homo sapiens), P83916; AlphaScreen HP1-beta / biotin-H3K9me3 peptide binding; Potency, µM (highest dose often 114 µM), usual class: inhibitors; actives 0.56% (n = 390,000); AID 540317, 2011; also: nearly all actives have a fitted effect of over 70% in size
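HP1-beta protein (50 nM final) preincubated 30 min at room temperature with biotinylated H3(1-18)K9me3 peptide (50 nM) in PBS pH 7.4, 0.01% Tween-20, then compound added for 30 min. AlphaScreen streptavidin donor/nickel chelate acceptor beads (10 ug/mL final), 30 min dark, luminescence read.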
Six1-Eya2 blk = qHTS Assay for Inhibitors of the Six1/Eya2 Interaction. actives 0.56% (n = 360,000). activity change, % (concentration not given with the values). AlphaScreen GST-Six1/His-Eya2 binding, biochemical; active compounds read low. Homeobox protein SIX1 (Homo sapiens) + Protein phosphatase EYA2 (Homo sapiens), …; in the data active = activity change below about -65%; inconclusive = mostly about -30% to -63%
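Six1/Eya2 binding was read as AlphaScreen signal after compounds were pinned into GST-Six1 plus His-tagged Eya2 (5X stock 250/500 nM) in pH 8.0 Tris/NaCl/TCEP buffer, beads added, then incubated 1 h, 37 C, dark.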
CtBP-E1A blk = qHTS Assay for Inhibitors of the CtBP/E1A Interaction. AlphaScreen GST-E1A/His-CtBP binding, 1536-well; active compounds read low. actives 0.49% (n = 340,000). activity change, % (test concentration not listed). CtBP / adenovirus E1A interaction (AlphaScreen); in the data active = activity change below about -65%; inconclusive = mostly about -30% to -63%
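GST-E1A and His-tagged CtBP (125 nM each as 5X stock) were preincubated with pin-transferred compound for 2 h at 37 °C in the dark, then glutathione donor and nickel acceptor beads were added for 1 h before AlphaScreen reading.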
G9a block = qHTS Assay for Inhibitors of Histone Lysine Methyltransferase G9a | G9a H3K9 monomethylation, AlphaScreen, 2 h | AID 504332, 2011 | Potency, µM (highest dose often 102 µM), most hits filed as inhibitors | Histone-lysine N-methyltransferase EHMT2 (Homo sapiens), Q96KQ7 | actives 8.8% (n = 350,000); also: nearly all actives have a fitted effect of over 75% in size
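G9a (20 nM) preincubated 15 min RT with compounds, then 500 nM biotinylated H3K9 peptide and 20 uM SAM added; 2 h RT reaction. Monomethyl-H3K9 product detected by AlphaScreen with anti-H3K9me1 antibody, streptavidin donor and anti-rabbit IgG acceptor beads.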
JMJD2A Tudor inh = qHTS Assay for Inhibitors of JMJD2A-Tudor Domain. Potency, µM (doses to about 114 µM), most hits filed as inhibitors. actives 4.4% (n = 390,000). AID 504339, 2011. AlphaScreen JMJD2A-Tudor / H3K4me3 peptide binding; also: nearly all actives have a fitted effect of over 50% in size
Hits are given with their value; . = inactive; ? = inconclusive; / = no result shown; [ ] = dose if it differs, or a comment. Sampled rows, rich in hits. Any-hit rate of the full collection: about 10%. Unless noted, calls follow the shape of the dose curve; as a rule, active = well fitted inhibition curve with a large enough effect; inconclusive = small, poorly fitted or top-dose-only effect; inactive = no such curve, though single readings can be large or run the other way.

SMILES	BAZ2B inh	HP1b chromo inh	Six1-Eya2 blk	CtBP-E1A blk	G9a block	JMJD2A Tudor inh
O=C(O)CSc1nc2ccc(NC(=O)COc3ccc(Cl)cc3)cc2s1	71µM	.	/	/	.	?
C#CCOCCOCCOCCNc1nc(N2CCN(C(=O)[C@H](Cc3cc4ccccc4[nH]3)n3cc(C(N)CC(C)C)nn3)CC2)nc(N2CCN(C(=O)[C@H](CCC(=O)O)n3cc(C(N)[C@H](C)CC)nn3)CC2)n1 (stereo partly specified)	45µM	.	.	.	.[12.7 µM]	56µM
Oc1ccc(C2C[C@H]3CC[C@@H]2C3)cc1O (stereo partly specified)	?	79µM	.	.	1µM	20µM
COCCN1C[C@@H](CO)O[C@@H](n2cnc3c(NCCN(C)C)ncnc32)C1	/	/	.	.	/	/
O=C(N/N=C/c1ccc(OC(=O)c2ccc([N+](=O)[O-])cc2)cc1)c1cccnc1	.	.	?	.	.	.
Cc1ccc(C(=O)NCCCn2ccnc2)cc1C	/	.	.	.	/	.
COc1ccccc1NS(=O)(=O)c1cccc(C(=O)N/N=C/c2ccccc2OCC(=O)O)c1	.	.	.	.	?	.
O=S1(=O)N=C(Oc2ccccc2Br)c2ccccc21	/	/	/	/	/	79.4µM
Cc1cc(C)c(NC(=O)/C=C\C(=O)O)c([N+](=O)[O-])c1	.	.	.	.	3.5µM	?
C=CCn1c(SCC(=O)NC2CCCCC2)nnc1-c1ccccn1	79µM	.	.	.	.	.
Cc1ccc([N+](=O)[O-])cc1NC(=O)/C=C/C(=O)O	79µM	.	.	.	.[12.7 µM]	.
O=C(O)CNS(=O)(=O)Cc1ccccc1	.	.	.	.	.	.
COc1cc(S(=O)(=O)Nc2ccccc2C(=O)N2CCCC2)ccc1NC(C)=O	.	.	.	.	.	.
CN(C)c1ccc(-c2ccc3ncnc(N(C)C)c3c2)cc1	/	/	/	/	.[0.501 µM]	/
CCc1ccc(-n2nc(C)c3c(C)cc(=O)n(CC(=O)N4CCCc5ccccc54)c32)cc1	.	.	/	/	.	.
COc1ccc(/C=N/n2c(-c3ccccc3)n[nH]c2=S)cc1	?	.	.	.	1.4µM	25µM
CCOC(=O)N1CCN(C(=O)CSc2nnc(-c3ccc(C)c(C)c3)o2)CC1	.	.	.	.	.	.
CN1CCN(C(=O)C2CCCN(S(=O)(=O)c3ccc(F)cc3)C2)CC1 (stereo unspecified)	31.6µM	?	.	.	14.1µM	5.62µM
O=C(O)c1cc(NN=Nc2ccc(Br)cc2)cc([N+](=O)[O-])c1	.	.	.	.	32µM	?
CCCCn1c(N)c(N(CCC(C)C)C(=O)c2ccc(N3CCCC3=O)cc2)c(=O)[nH]c1=O	.	.	.	.	35µM	.
Cc1ccc(CNC(=O)CN2C(=O)CCn3nc(-c4ccccc4)cc32)cc1	.	.	/	/	.	.
CN(CC(=O)Nc1ccc(F)c(F)c1F)C(=O)CCc1nc2sc3c(c2c(=O)[nH]1)CCCC3	50µM	.	.	.	50µM	.
CCc1ccccc1NS(=O)(=O)c1ccc(NC(=O)N2CCCC2)cc1	.	.	/	/	.	.
COC(=O)[C@@H](N)CS	.	.	.	.	8.9µM	?
COc1cc([N+](=O)[O-])cc(/C=N/NC(=O)c2ccc(C)nc2)c1O	10µM	.	-88.1	-94.6	.	?
O=c1c2c3c(sc2n(Cc2cc(=O)n4ccccc4n2)c(=O)n1-c1ccccc1)CCC3	.	.	/	/	.	.
O=C(CSc1nn(-c2ccc(Cl)cc2)c(=S)s1)N1CCN(C(=O)c2ccco2)CC1	.	.	.	.	79.4µM	.
COc1ccc(NC(=O)c2c(NCc3cccc(F)c3)sc3c2CCC3)c(OC)c1	.	.	/	/	?	.

Screening data as filed in PubChem.
